# “And” between values parts separate entries of the source, which are not always exact repeats. Equal values may be shown once. The full ranking holds about 2,900 compounds; the median of “NF-kB SEAP reporter activity, fold change vs agonist alone” is about 0.99, and the highest 2% start at about 2.6. The list comes from a sample in which the highest values are over-represented; it also holds similar structures and randomly drawn compounds.
# Tests used:
# [1] = tested on: RAW-Dual; test: NF-kB SEAP reporter activity, fold change vs agonist alone; cytotoxicity flag (confluency mask): not cytotoxic; higher = enhanced NF-kB activity
# Method in brief: (§1)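 After 50 nL of library stock was delivered by pin tool to RAW-Dual macrophages (50,000 cells/well, DMEM, 384-well plates), a PRR agonist was added 1 h later and the plates were kept at 37 °C, 5% CO2. Twenty hours later, IRF was read from supernatant by QuantiLuc luminescence and NF-κB by QuantiBlue absorbance at 620 nm. Reporter activity is stated as fold change over agonist-alone wells. Wells with IncuCyte confluency under 70% of agonist controls in both mask sets were counted as cytotoxic.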
# [2] = tested on: RAW-Dual; test: NF-kB SEAP reporter activity, fold change vs agonist alone; higher = enhanced NF-kB activity; settings: library stock concentration (final ~1000-fold dilution): 10 mM
# Method in brief: as §1
# [3] = tested on: RAW-Dual; test: NF-kB SEAP reporter activity, fold change vs agonist alone; cytotoxicity flag (confluency mask): cytotoxic (confluency <70% of control); higher = enhanced NF-kB activity
# Method in brief: as §1
# [4] = agonist: ODN 1826 (TLR9) 0.5 ug/mL
# [5] = agonist: Pam2CSK4 (TLR2/6) 0.1 ug/mL
# [6] = agonist: Pam3CSK4 (TLR2/1) 0.1 ug/mL
# [7] = cytotoxicity flag (confluency mask): not cytotoxic, agonist: Imiquimod (TLR7) […]
# [8] = cytotoxicity flag (confluency mask): not cytotoxic, agonist: MPLA (TLR4) […]
# [9] = cytotoxicity flag (confluency mask): cytotoxic (confluency <70% of control), agonist: Imiquimod (TLR7) […]
# [10] = cytotoxicity flag (confluency mask): cytotoxic (confluency <70% of control), agonist: MPLA (TLR4) […]
smiles,measurement,setting,value
CCCC1CC(C(=O)NC(C(C)Cl)C2OC(SC)C(O)C(O)C2O)N(C)C1 (stereo not drawn) (library stock concentration (final ~1000-fold dilution): 10 mM),NF-kB SEAP reporter activity,[1]; agonist: LPS (TLR4) 0.1 ug/mL,1.14
same,NF-kB SEAP reporter activity,[1]; [4],1.04
same,NF-kB SEAP reporter activity,[1]; [5],1.04
same,NF-kB SEAP reporter activity,[1]; [6],1.17
CCCC1CC(C(=O)NC(C(C)Cl)C2OC(SC)C(O)C(O)C2O)N(C)C1 (stereo not drawn),NF-kB SEAP reporter activity,[2]; [7],1.02
same,NF-kB SEAP reporter activity,[2]; [8],1.07
COc1cccc2c1C(=O)c1c(O)c3c(c(O)c1C2=O)CC(O)(C(C)=O)CC3OC1CC(N)C(O)C(C)O1.Cl (stereo not drawn),NF-kB SEAP reporter activity,[2]; [9],0.365
same,NF-kB SEAP reporter activity,[2]; [10],0.213
COc1cccc2c1C(=O)c1c(O)c3c(c(O)c1C2=O)CC(O)(C(C)=O)CC3OC1CC(N)C(O)C(C)O1.Cl (stereo not drawn) (library stock concentration (final ~1000-fold dilution): 10 mM),NF-kB SEAP reporter activity,[3]; agonist: LPS (TLR4) 0.1 ug/mL,0.249
same,NF-kB SEAP reporter activity,[3]; [4],0.191
same,NF-kB SEAP reporter activity,[3]; [5],0.0932
same,NF-kB SEAP reporter activity,[3]; [6],0.195
CC1CN(CC(Cc2ccccc2)C(=O)NCC(=O)O)CCC1(C)c1cccc(O)c1 (stereo not drawn) (library stock concentration (final ~1000-fold dilution): 10 mM),NF-kB SEAP reporter activity,[1]; agonist: LPS (TLR4) 0.1 ug/mL,1.51
same,NF-kB SEAP reporter activity,[1]; [4],1.01
same,NF-kB SEAP reporter activity,[1]; [5],0.937
same,NF-kB SEAP reporter activity,[1]; [6],0.609
CC1CN(CC(Cc2ccccc2)C(=O)NCC(=O)O)CCC1(C)c1cccc(O)c1 (stereo not drawn),NF-kB SEAP reporter activity,[2]; [7],1.03
same,NF-kB SEAP reporter activity,[2]; [8],1.01
Cn1cc(Nc2nccc(N3CC4CCC(C3)N4C(=O)C3CC3(F)F)n2)cn1 (stereo not drawn) (library stock concentration (final ~1000-fold dilution): 10 mM),NF-kB SEAP reporter activity,[1]; agonist: LPS (TLR4) 0.1 ug/mL,0.973
same,NF-kB SEAP reporter activity,[1]; [4],1.3
same,NF-kB SEAP reporter activity,[1]; [5],1.69
same,NF-kB SEAP reporter activity,[1]; [6],2.02
Cn1cc(Nc2nccc(N3CC4CCC(C3)N4C(=O)C3CC3(F)F)n2)cn1 (stereo not drawn),NF-kB SEAP reporter activity,[2]; [7],1.19
same,NF-kB SEAP reporter activity,[2]; [8],0.995
CC(NCCC(c1ccccc1)c1ccccc1)c1ccccc1.Cl (stereo not drawn),NF-kB SEAP reporter activity,[2]; [10],1.24
CC(NCCC(c1ccccc1)c1ccccc1)c1ccccc1.Cl (stereo not drawn) (library stock concentration (final ~1000-fold dilution): 10 mM),NF-kB SEAP reporter activity,[3]; agonist: LPS (TLR4) 0.1 ug/mL,1.18
same,NF-kB SEAP reporter activity,[3]; [4],0.723
same,NF-kB SEAP reporter activity,[3]; [5],0.754
same,NF-kB SEAP reporter activity,[3]; [6],0.637
CCCCCCCCCCCC(CC1OC(=O)C1CCCCCC)OC(=O)C(CC(C)C)NC=O (stereo not drawn) (library stock concentration (final ~1000-fold dilution): 10 mM),NF-kB SEAP reporter activity,[1]; agonist: LPS (TLR4) 0.1 ug/mL,1.07
same,NF-kB SEAP reporter activity,[1]; [4],1.02
same,NF-kB SEAP reporter activity,[1]; [5],0.959
same,NF-kB SEAP reporter activity,[1]; [6],0.978
CCCCCCCCCCCC(CC1OC(=O)C1CCCCCC)OC(=O)C(CC(C)C)NC=O (stereo not drawn),NF-kB SEAP reporter activity,[2]; [7],0.823
same,NF-kB SEAP reporter activity,[2]; [8],0.902
CN(C)C/C=C/C(=O)Nc1ccc(C(=O)Nc2cccc(Nc3ncc(Cl)c(-c4c[nH]c5ccccc45)n3)c2)cc1.Cl.Cl,NF-kB SEAP reporter activity,[2]; [9],0.142
same,NF-kB SEAP reporter activity,[2]; [10],0.258
CN(C)C/C=C/C(=O)Nc1ccc(C(=O)Nc2cccc(Nc3ncc(Cl)c(-c4c[nH]c5ccccc45)n3)c2)cc1.Cl.Cl (library stock concentration (final ~1000-fold dilution): 10 mM),NF-kB SEAP reporter activity,[3]; agonist: LPS (TLR4) 0.1 ug/mL,0.242
same,NF-kB SEAP reporter activity,[3]; [4],0.189
same,NF-kB SEAP reporter activity,[3]; [5],0.0773
same,NF-kB SEAP reporter activity,[3]; [6],0.176
N#Cc1ccnc(N2C(=O)CCC2C(=O)N(c2cncc(F)c2)C(C(=O)NC2CC(F)(F)C2)c2ccccc2Cl)c1 (stereo not drawn),NF-kB SEAP reporter activity,[2]; [7],1.14
same,NF-kB SEAP reporter activity,[2]; [8],1.16
N#Cc1ccnc(N2C(=O)CCC2C(=O)N(c2cncc(F)c2)C(C(=O)NC2CC(F)(F)C2)c2ccccc2Cl)c1 (stereo not drawn) (library stock concentration (final ~1000-fold dilution): 10 mM),NF-kB SEAP reporter activity,[1]; agonist: LPS (TLR4) 0.1 ug/mL,1.37
same,NF-kB SEAP reporter activity,[1]; [4],1.16
same,NF-kB SEAP reporter activity,[1]; [5],0.753
same,NF-kB SEAP reporter activity,[1]; [6],0.775
CCOC(=O)C1=C(COCCN)NC(C)=C(C(=O)OC)C1c1ccccc1Cl (stereo not drawn) (library stock concentration (final ~1000-fold dilution): 10 mM),NF-kB SEAP reporter activity,[3]; agonist: LPS (TLR4) 0.1 ug/mL,2.23 and 2.05
same,NF-kB SEAP reporter activity,[3]; [4],0.736 and 1.01
same,NF-kB SEAP reporter activity,[3]; [5],0.785 and 0.751
same,NF-kB SEAP reporter activity,[3]; [6],0.888 and 1.41
CCOC(=O)C1=C(C)NC(C)=C(C(=O)OC)C1c1cccc(Cl)c1Cl (stereo not drawn),NF-kB SEAP reporter activity,[2]; [7],1.53
same,NF-kB SEAP reporter activity,[2]; [8],0.952
COC(=O)C1=C(C)NC(C)=C(C(=O)OC)C1c1ccccc1[N+](=O)[O-] (library stock concentration (final ~1000-fold dilution): 10 mM),NF-kB SEAP reporter activity,[1]; agonist: LPS (TLR4) 0.1 ug/mL,2.15
same,NF-kB SEAP reporter activity,[1]; [4],1.42
same,NF-kB SEAP reporter activity,[1]; [5],1.5
same,NF-kB SEAP reporter activity,[1]; [6],1.37
CCOC(=O)C1=C(C)NC(C)=C(C(=O)OC)C1c1cccc(Cl)c1Cl (stereo not drawn) (library stock concentration (final ~1000-fold dilution): 10 mM),NF-kB SEAP reporter activity,[1]; agonist: LPS (TLR4) 0.1 ug/mL,0.607
same,NF-kB SEAP reporter activity,[1]; [4],0.648
same,NF-kB SEAP reporter activity,[1]; [5],0.408
same,NF-kB SEAP reporter activity,[1]; [6],0.423
COC(=O)C1=C(C)NC(C)=C(C(=O)OCC(C)C)C1c1ccccc1[N+](=O)[O-] (stereo not drawn) (library stock concentration (final ~1000-fold dilution): 10 mM),NF-kB SEAP reporter activity,[1]; agonist: LPS (TLR4) 0.1 ug/mL,0.885
same,NF-kB SEAP reporter activity,[1]; [4],0.605
same,NF-kB SEAP reporter activity,[1]; [5],0.675
same,NF-kB SEAP reporter activity,[1]; [6],0.706
COC(=O)C1=C(C)NC(C)=C(C(=O)OC)C1c1ccccc1[N+](=O)[O-],NF-kB SEAP reporter activity,[2]; [7],1.59
same,NF-kB SEAP reporter activity,[2]; [8],1.35
CCOC(=O)C1=C(COCCN)NC(C)=C(C(=O)OC)C1c1ccccc1Cl.O=S(=O)(O)c1ccccc1 (stereo not drawn) (library stock concentration (final ~1000-fold dilution): 10 mM),NF-kB SEAP reporter activity,[3]; agonist: LPS (TLR4) 0.1 ug/mL,2.27
same,NF-kB SEAP reporter activity,[3]; [4],0.532
same,NF-kB SEAP reporter activity,[3]; [5],0.907
same,NF-kB SEAP reporter activity,[3]; [6],0.924
COC(=O)C1=C(C)NC(C)=C(C(=O)OCC(C)C)C1c1ccccc1[N+](=O)[O-] (stereo not drawn),NF-kB SEAP reporter activity,[2]; [7],0.706
same,NF-kB SEAP reporter activity,[2]; [8],0.773

# From the supplement of paper PMC10037445
